Results reported in PubChem BioAssay (NCATS).
Records with an inconclusive call do not appear. Activity calls are given as the source filed them. Unless noted, calls follow the shape of the dose curve; as a rule, active = well fitted curve in the direction sought with a large enough effect; inconclusive = small, poorly fitted or top-dose-only effect, or another doubt; inactive = no such curve, though single readings can be large; an effect the other way counts as inactive or inconclusive.

Experiments:
WaGa = assay: qHTS assay to identify novel small-molecules to repurpose for Merkel cell carcinoma treatment (AID 1296009); conditions: MCC and control cell lines, CellTiter-Glo viability, 72 h; series mostly up to 46 µM; also: % is scaled to controls: 0 for no effect and ±100 for the full control effect; nearly all actives have a fitted effect of over 60% in size
Procedure, shortened: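 72 hr, 37 degree celsius; NPC 8-pt / MIPE 11-pt dose response; compound pinned in DMSO; CellTiter-Glo, 10 min RT, luminescence; normalized to no-cell and DMSO controls.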

C33A = assay: Primary qHTS to identify gynecologic anti-cancer compounds using libraries of approved drugs and bioactive compounds (AID 1345084); conditions: Gynecologic cancer cell panel viability, ATPlite luminescence, 48 h; series mostly up to 57.5 µM; also: % is scaled to controls: 0 for no effect and ±100 for the full control effect; nearly all actives have a fitted effect of over 55% in size
Procedure, shortened: (§1)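 Measured: luminescence after ATPlite addition (15 min, RT). Exposure: 48 h, 37 C, 5% CO2.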

CAOV3 = assay: as above; conditions: Gynecologic cancer cell panel viability, ATPlite luminescence, 48 h; series mostly up to 57.5 µM
Procedure, shortened: as §1

CASKI = assay: as above; conditions: Gynecologic cancer cell panel viability, ATPlite luminescence, 48 h; series mostly up to 57.5 µM
Procedure, shortened: as §1

Es-2 = assay: as above; conditions: Gynecologic cancer cell panel viability, ATPlite luminescence, 48 h; series mostly up to 57.5 µM
Procedure, shortened: as §1

HeLa = assay: as above; conditions: Gynecologic cancer cell panel viability, ATPlite luminescence, 48 h; series mostly up to 57.5 µM
Procedure, shortened: as §1

Hek293T = assay: as above; conditions: Gynecologic cancer cell panel viability, ATPlite luminescence, 48 h, control line for the selectivity index; series mostly up to 57.5 µM
Procedure, shortened: as §1

JEG-3 = assay: as above; conditions: Gynecologic cancer cell panel viability, ATPlite luminescence, 48 h; series mostly up to 57.5 µM
Procedure, shortened: as §1

OV90 = assay: as above; conditions: Gynecologic cancer cell panel viability, ATPlite luminescence, 48 h; series mostly up to 57.5 µM
Procedure, shortened: as §1

PA-1 = assay: as above; conditions: Gynecologic cancer cell panel viability, ATPlite luminescence, 48 h; series mostly up to 57.5 µM
Procedure, shortened: as §1

SKOV3 = assay: as above; conditions: Gynecologic cancer cell panel viability, ATPlite luminescence, 48 h; series mostly up to 57.5 µM
Procedure, shortened: as §1

Tov-21-G = assay: as above; conditions: Gynecologic cancer cell panel viability, ATPlite luminescence, 48 h; series mostly up to 57.5 µM
Procedure, shortened: as §1

Tov112D = assay: as above; conditions: Gynecologic cancer cell panel viability, ATPlite luminescence, 48 h; series mostly up to 57.5 µM
Procedure, shortened: as §1

[1] = Drug repurposing screens with cells derived from glioblastoma tumor samples (AID 1345199); conditions: GBM patient neurospheres viability, ATP luminescence, 48 h; also: nearly all actives have a fitted effect of over 40% in size; also: potency is read from the fitted curve at half-maximal effect; as to activity, negative = cell killing: % is scaled to controls: 0 for no effect and ±100 for the full control effect
Procedure, shortened: (§2)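 Four patient lines of CD133+ GBM neurospheres were screened at several concentrations; hits were retested in those lines plus three slower-growing GBM lines, using 48-hour treatment and ATP-based viability.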

astro = assay: as above; conditions: viability, ATP luminescence, 48 h; series mostly up to 45.9 µM
Procedure, shortened: as §2

[2] = biological target: Nuclear receptor subfamily 1 group I member 2 (Rattus norvegicus) (UniProt Q9R1A7); assay: qHTS assay for small molecule activators of the rat pregnane X receptor (rPXR) signaling pathway (AID 651751; call rule not given here; also: 0% is about no effect); conditions: rPXR reporter cells, luciferase (One-Glo), 24 h
Chain of Nuclear receptor subfamily 1 group I member 2 (Rattus norvegicus) (Q9R1A7 whole entry, looked up): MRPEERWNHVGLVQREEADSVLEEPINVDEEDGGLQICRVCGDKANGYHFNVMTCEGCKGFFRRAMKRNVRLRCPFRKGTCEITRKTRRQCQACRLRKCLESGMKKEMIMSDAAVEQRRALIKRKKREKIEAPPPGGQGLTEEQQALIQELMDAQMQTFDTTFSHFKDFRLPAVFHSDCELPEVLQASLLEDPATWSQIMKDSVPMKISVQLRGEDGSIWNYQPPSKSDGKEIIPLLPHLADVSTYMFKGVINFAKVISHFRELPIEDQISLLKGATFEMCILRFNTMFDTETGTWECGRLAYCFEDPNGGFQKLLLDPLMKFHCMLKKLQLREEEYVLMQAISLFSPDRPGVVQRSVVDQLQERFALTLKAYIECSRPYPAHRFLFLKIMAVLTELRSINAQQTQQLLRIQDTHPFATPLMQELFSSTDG

[3] = qHTS assay for small molecule activators of the human pregnane X receptor (PXR) signaling pathway (AID 720659; call rule not given here; also: 0% is about no effect)
[4] = at 45.9 µM (top of the series), tumour line B
[5] = at 45.9 µM (top of the series), tumour line D
[6] = at 46.1 µM (top of the series), tumour line C
[7] = at 20 µM (top of the series), tumour line C
[8] = at 21.2 µM (top of the series), tumour line B
[9] = at 21.2 µM (top of the series), tumour line D
[10] = at 46 µM (top of the series), tumour line A

O=C(O)COc1nn(Cc2ccccc2)c2ccccc12
inactive: Potency (WaGa) | Potency (C33A) | Potency (CAOV3) | Potency (CASKI) | Potency (Es-2) | Potency (HeLa) | Potency (Hek293T) | Potency (JEG-3) | Potency (OV90) | Potency (PA-1) | Potency (SKOV3) | Potency (Tov-21-G) | Potency (Tov112D) | activity, negative = cell killing [1, 4] 0.429% | activity, negative = cell killing [1, 5] -3.69% | activity, negative = cell killing [1, 6] -16.4% | Potency (astro)

Cc1cc2c(cc1S(N)(=O)=O)S(=O)(=O)CCC2
inactive: Potency (WaGa) | Potency (C33A) | Potency (CAOV3) | Potency (CASKI) | Potency (Es-2) | Potency (HeLa) | Potency (Hek293T) | Potency (JEG-3) | Potency (OV90) | Potency (PA-1) | Potency (SKOV3) | Potency (Tov-21-G) | Potency (Tov112D) | activity, negative = cell killing [1, 7] 4.86% | activity, negative = cell killing [1, 8] -8.12% | activity, negative = cell killing [1, 9] 3.88% | activity, negative = cell killing ([1]; at 21.3 µM (top of the series), tumour line A) -0.554% | Potency (astro)

CNC(=O)Oc1ccc2c(c1)[C@]1(C)CCN(C)[C@@H]1N2C
inactive: Potency (WaGa) | Potency (C33A) | Potency (CAOV3) | Potency (CASKI) | Potency (Es-2) | Potency (HeLa) | Potency (Hek293T) | Potency (JEG-3) | Potency (OV90) | Potency (PA-1) | Potency (SKOV3) | Potency (Tov-21-G) | Potency (Tov112D) | activity, negative = cell killing [1, 4] -15.9% | activity, negative = cell killing [1, 5] -13.4% | activity, negative = cell killing [1, 6] -13.5% | Potency (astro) | max response [2] 1.34% | outcome [3]
active: Potency ([1]; tumour line A) 35.5 µM

CC1(C)[C@@H]2CC[C@@]1(C)C(=O)C2
inactive: Potency (WaGa) | Potency (C33A) | Potency (CAOV3) | Potency (CASKI) | Potency (Es-2) | Potency (HeLa) | Potency (Hek293T) | Potency (JEG-3) | Potency (OV90) | Potency (PA-1) | Potency (SKOV3) | Potency (Tov-21-G) | Potency (Tov112D) | activity, negative = cell killing [1, 4] -26.7% | activity, negative = cell killing [1, 5] -2.76% | activity, negative = cell killing [1, 6] -20.2% | Potency (astro) | max response [2] 4.84% | outcome [3]

Cc1c(Cl)cccc1Nc1ccccc1C(=O)O
inactive: Potency (WaGa) | Potency (C33A) | Potency (CAOV3) | Potency (CASKI) | Potency (Es-2) | Potency (HeLa) | Potency (Hek293T) | Potency (JEG-3) | Potency (OV90) | Potency (PA-1) | Potency (SKOV3) | Potency (Tov-21-G) | Potency (Tov112D) | activity, negative = cell killing [1, 4] -21.5% | activity, negative = cell killing [1, 5] -17% | activity, negative = cell killing [1, 6] -5.72%
active: Potency (astro) 11.2 µM

CCCCN(CCCC)CCCOC(=O)c1ccc(N)cc1
inactive: Potency (WaGa) | Potency (C33A) | Potency (CAOV3) | Potency (CASKI) | Potency (Es-2) | Potency (HeLa) | Potency (Hek293T) | Potency (JEG-3) | Potency (OV90) | Potency (PA-1) | Potency (SKOV3) | Potency (Tov-21-G) | Potency (Tov112D) | activity, negative = cell killing [1, 7] -6.46% | activity, negative = cell killing [1, 8] 6.6% | activity, negative = cell killing [1, 9] -16% | Potency (astro)

CCCCCCCCCCCCOS(=O)(=O)O
inactive: Potency (WaGa) | Potency (C33A) | Potency (CAOV3) | Potency (CASKI) | Potency (Es-2) | Potency (HeLa) | Potency (Hek293T) | Potency (JEG-3) | Potency (OV90) | Potency (PA-1) | Potency (SKOV3) | Potency (Tov-21-G) | Potency (Tov112D) | activity, negative = cell killing [1, 4] -29.7% | activity, negative = cell killing [1, 5] 0.019% | activity, negative = cell killing [1, 6] -0.178% | Potency (astro) | max response [2] 1.76% [middle of 4 runs] | outcome [3]

O=C1NS(=O)(=O)c2ccccc21
inactive: Potency (WaGa) | Potency (C33A) | Potency (CAOV3) | Potency (CASKI) | Potency (Es-2) | Potency (HeLa) | Potency (Hek293T) | Potency (JEG-3) | Potency (OV90) | Potency (PA-1) | Potency (SKOV3) | Potency (Tov-21-G) | Potency (Tov112D) | activity, negative = cell killing [1, 4] -3.37% | activity, negative = cell killing [1, 5] -3.92% | activity, negative = cell killing [1, 10] -6.92% | activity, negative = cell killing [1, 6] -6.41% | Potency (astro) | max response [2] -2.55% | outcome [3]

CCN(CC)CCNC(C(=O)OCCC(C)C)c1ccccc1 (configuration not stated)
active: Potency ([1]; tumour line A) 25.1 µM
inactive: Potency (WaGa) | Potency (C33A) | Potency (CAOV3) | Potency (CASKI) | Potency (Es-2) | Potency (HeLa) | Potency (Hek293T) | Potency (JEG-3) | Potency (OV90) | Potency (PA-1) | Potency (SKOV3) | Potency (Tov-21-G) | Potency (Tov112D) | activity, negative = cell killing [1, 4] -12.5% | activity, negative = cell killing [1, 6] 6.2% | Potency (astro)

CC(O)CN(CCN(CC(C)O)CC(C)O)CC(C)O (configuration not stated)
inactive: Potency (WaGa) | Potency (C33A) | Potency (CAOV3) | Potency (CASKI) | Potency (Es-2) | Potency (HeLa) | Potency (Hek293T) | Potency (JEG-3) | Potency (OV90) | Potency (PA-1) | Potency (SKOV3) | Potency (Tov-21-G) | Potency (Tov112D) | activity, negative = cell killing [1, 4] -16.3% | activity, negative = cell killing [1, 5] 3.18% | activity, negative = cell killing [1, 10] -27.7% | Potency (astro) | max response [2] -2.51% | outcome [3]

O=C(O)[C@H](O)c1ccccc1
inactive: Potency (WaGa) | Potency (C33A) | Potency (CAOV3) | Potency (CASKI) | Potency (Es-2) | Potency (HeLa) | Potency (Hek293T) | Potency (JEG-3) | Potency (OV90) | Potency (PA-1) | Potency (SKOV3) | Potency (Tov-21-G) | Potency (Tov112D) | activity, negative = cell killing [1, 4] -2.7% | activity, negative = cell killing [1, 5] 3.57% | activity, negative = cell killing [1, 6] 1.65% | Potency (astro)

COc1ccc2c(c1)C(=O)N(CCc1ccc(S(=O)(=O)NC(=O)NC3CCCCC3)cc1)C(=O)C2(C)C
inactive: Potency (WaGa) | Potency (C33A) | Potency (CAOV3) | Potency (CASKI) | Potency (Es-2) | Potency (HeLa) | Potency (Hek293T) | Potency (JEG-3) | Potency (OV90) | Potency (PA-1) | Potency (SKOV3) | Potency (Tov-21-G) | Potency (Tov112D) | activity, negative = cell killing [1, 7] -4.28% | activity, negative = cell killing [1, 8] -10.5% | activity, negative = cell killing [1, 9] -7.62% | Potency (astro)
